Measured values reported in PubChem BioAssay AID794 (The Scripps Research Institute Molecular Screening Center, 2007).
The other results are listed elsewhere or left out. A number with no mark means an inactive call. Active and inactive are the calls of the source. Rule as the data show it: active = inhibition above about 19%; inactive = the rest.

Each compound was assayed against Focal adhesion kinase 1 (Homo sapiens) (UniProt Q05397) (assay: human PTK2 activity blockers, single-point recheck – biochemical, confirmation (AID 794)). Conditions: FAK kinase biochemical inhibition assay; at 7 µM; active compounds read high.
Focal adhesion kinase 1 (Homo sapiens), sequence (Q05397 whole entry, looked up): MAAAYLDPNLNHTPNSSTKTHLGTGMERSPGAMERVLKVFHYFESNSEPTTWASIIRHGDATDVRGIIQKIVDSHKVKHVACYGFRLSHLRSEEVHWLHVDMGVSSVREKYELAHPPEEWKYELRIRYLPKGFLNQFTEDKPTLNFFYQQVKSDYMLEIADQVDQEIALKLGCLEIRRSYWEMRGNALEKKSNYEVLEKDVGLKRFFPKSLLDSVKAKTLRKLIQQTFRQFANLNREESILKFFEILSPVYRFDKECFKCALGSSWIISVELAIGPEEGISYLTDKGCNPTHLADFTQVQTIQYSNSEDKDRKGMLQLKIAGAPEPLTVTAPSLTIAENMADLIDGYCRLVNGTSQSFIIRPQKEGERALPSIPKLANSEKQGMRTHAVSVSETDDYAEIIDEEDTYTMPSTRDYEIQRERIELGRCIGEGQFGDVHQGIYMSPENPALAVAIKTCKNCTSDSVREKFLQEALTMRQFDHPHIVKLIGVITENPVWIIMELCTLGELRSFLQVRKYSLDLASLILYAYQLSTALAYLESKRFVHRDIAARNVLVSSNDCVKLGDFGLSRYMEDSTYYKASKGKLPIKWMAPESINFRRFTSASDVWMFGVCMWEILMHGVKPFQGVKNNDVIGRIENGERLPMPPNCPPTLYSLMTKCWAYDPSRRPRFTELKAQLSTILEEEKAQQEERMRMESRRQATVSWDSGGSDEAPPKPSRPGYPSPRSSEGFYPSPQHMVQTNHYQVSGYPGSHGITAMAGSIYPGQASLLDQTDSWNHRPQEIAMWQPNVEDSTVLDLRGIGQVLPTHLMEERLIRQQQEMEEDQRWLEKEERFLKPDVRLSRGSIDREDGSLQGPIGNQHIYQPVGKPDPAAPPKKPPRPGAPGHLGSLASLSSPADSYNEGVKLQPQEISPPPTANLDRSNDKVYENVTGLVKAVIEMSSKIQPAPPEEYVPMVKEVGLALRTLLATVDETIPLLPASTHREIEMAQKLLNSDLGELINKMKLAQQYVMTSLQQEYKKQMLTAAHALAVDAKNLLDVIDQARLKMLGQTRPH

Point of comparison: `CC(=NCc1ccco1)C1=C(O)c2ccccc2C1=O`, inhibition 15.2%. Against it:
- CCN(CC)S(=O)(=O)c1ccc2c3c(cccc13)C(=O)S2 — lower, 14.7%
- CCc1ccc2nc3sc(C(=O)Nc4nnc(CC)s4)c(N)c3cc2c1 — higher, 16.1%
- O=[N+]([O-])c1ccc(Oc2ccc(F)cc2Br)c2ccncc12 — lower, 6.15%
- Cn1c(CCN2CCCCCC2)nc2cc(NC(=O)Nc3ccccc3)ccc21 — lower, 7.82%
- O=C(Nc1ccc(-n2ccnc2P(=O)(O)c2ccccc2)cc1)c1ccccc1Br — higher, 16.2%
- COc1ccc(NC(=O)ON=C2c3ccccc3-c3ccccc32)cc1 — lower, 6.77%

With `Cc1cc2cc3c(N)[nH]nc3nc2cc1C` the inhibition was 20.5% (active).
